Compound activity: PubChem BioAssay, several laboratories
CF NFkB block – inhibitors of cystic fibrosis induced NF-kB; 360,000 tested, 0.86% active; inhibition, % at 5 µM; KKLEB NF-kB-GFP reporter, PAF-induced, GFP fluorescence overnight;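 active = at least 50% inhibition at 5 µM, scaled per plate between neutral and stimulator controls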;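 also: PAF is a Pseudomonas aeruginosa culture filtrate used as stimulus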
Peg3 prom inh – reduces Peg3 promoter-driven luciferase expression in HeLa | AID 588405 | 360,000 tested, 1.7% active | HeLa PEG-Prom luciferase reporter, luminescence, overnight | inhibition, % at 20 µM;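 active = inhibition of at least 50% at 20 µM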
HIF-2a inh – HIF-2a inhibition. 360,000 tested, 0.72% active. inhibition, % at 18.8 µM. 786-0 RCC cells HIF-2a reporter, luciferase luminescence, overnight. AID 624352;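 active = inhibition of the luminescence signal of 40% or more relative to plate controls, in a single-dose primary screen at 18.75 µM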
KKLEB tox – counter-screen for CF NF-kB inhibitors: cytotoxicity | KKLEB CF airway cells viability, ATPlite luminescence, overnight; hits give low values; cells stimulated with P. aeruginosa culture filtrate | activity change (cytotoxicity), % at 5 µM | 360,000 tested, 0.36% active;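 active = corrected activity change at or below -50% at 5 µM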
Shn3 3UTR inh – Schnurri-3 reporter inhibition in Clone20 osteoblasts | Clone20 osteoblast Shn3 3'UTR firefly luciferase, 24 h | inhibition, % at 12.5 µM | 360,000 tested, 0.52% active | AID 588674;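 active = mean inhibition of at least 75% with every replicate also reaching 75%; inconclusive = mean inhibition at least 75% but some replicate below; inactive = mean inhibition below 75%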
TRPM1 prom inh – inhibitors of MITF-driven TRPM1 promoter in melanoma cells; 330,000 tested, 0.83% active; AID 488899; inhibition, % at 12.5 µM; SK-MEL-5 TRPM1 promoter luciferase, 24 h;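 active = mean inhibition across replicates of 60% or more, whatever share of single replicates reaches that level; inconclusive = some that reach 60%, reason not given; inactive = mean inhibition across replicates below 60%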
Large screens that a line does not name were inactive. This is a sample that favours compounds with a hit; in the whole collection about 2.8% have one here.

O=C(Nc1ccc(N2CCN(C(=O)c3ccc(Cl)cc3)CC2)cc1)c1ccc2c(c1)OCCO2	Shn3 3UTR inh 89, TRPM1 prom inh 73
CCOC(=O)c1ccc(N=Cc2cnc(N)nc2N)cc1	none
O=C(NCC1CCCN(Cc2ccc3nonc3c2)C1)c1cccc(C(F)(F)F)c1 (stereo not given)	Peg3 prom inh 51
CN1CCN(c2ccc(NC(=O)c3ccc(-c4ccc(Br)cc4)o3)cc2)CC1	Peg3 prom inh 88.8
O=C(O)C1C2CCC(C2)C1C(=O)NCCc1ccccc1 (stereo not given)	none
Cc1ccc(-n2nc(C)c3c(C)c(CCC(=O)Nc4ccc(CN5CCCC5)cc4)c(C)nc32)cc1	Peg3 prom inh 68, TRPM1 prom inh 65
O=C(Nc1ccccc1)Nc1cc(OCC(F)(F)F)cc(OCC(F)(F)F)c1	KKLEB tox -51, Shn3 3UTR inh 93, TRPM1 prom inh 85
Cc1ccc(NC(=O)COc2ccccc2CNC(C)(C)CC(C)(C)C)cc1	Peg3 prom inh 75
COCCCNC(=O)CCc1c(C)nc2c(c(C)nn2-c2ccccc2)c1C	none
COc1ccc(/C=N/NC(=O)c2cc3c(OC)ccc(OC)c3[nH]2)cc1O	none
COC(=O)C1=C(C)N(Cc2ccccc2)C(=NCc2cccc(C(F)(F)F)c2)N[C@H]1c1cccc(F)c1	CF NFkB block 84, Peg3 prom inh 100, KKLEB tox -97, TRPM1 prom inh 94
COc1ccccc1NC(=O)CNc1ccc(F)c(Cl)c1	none
Cc1cccc(N2C(=O)C(Oc3ccc(Cl)cc3Cl)C2C=O)c1C (stereo not given)	Peg3 prom inh 69
Cc1cc(N)n2ncc(-c3ccccc3)c2n1	none
CC(O)(CC(=O)CC(=O)c1ccccc1)c1ccccc1 (stereo not given)	Peg3 prom inh 52
CS(=O)(=O)c1ccc(Sc2nc3ccccc3s2)c([N+](=O)[O-])c1	CF NFkB block 54, Shn3 3UTR inh 95
COc1ccc(NC(=O)C2CC(=O)N(c3ccccc3F)C2)cc1S(=O)(=O)N1CCCCC1 (stereo not given)	none (no result: TRPM1 prom inh)
Clc1ccc(Cc2noc(CN3CCN(c4ccccc4)CC3)n2)c(Cl)c1	Peg3 prom inh 54
CC(=O)N1CCc2cc(S(=O)(=O)CCC(=O)N3CCN(c4cc(C)ccc4C)CC3)ccc21	none
Cc1cccc(N2CC(O)(c3cccs3)[N+]3=C2CCCC3)c1C (stereo not given)	Shn3 3UTR inh 90
O=C(Nc1ccc(OC(F)(F)F)cc1)Nc1cccnc1	none
Cc1cccc(OC(=O)Nc2ccc(C(=O)O)c(O)c2)c1	none (no result: TRPM1 prom inh)
COc1ccc(/C=C/C(=O)Oc2ccc(/C=N/NC(=O)c3ccccc3)cc2)cc1OC	CF NFkB block 52, KKLEB tox -68
CCC(=O)OCC(=O)N=c1sccn1Cc1ccc(C)cc1	none
CC1CC(C)CN(S(=O)(=O)N2CCC(C(=O)NCCc3ccccc3)CC2)C1 (stereo not given)	none
Cc1onc(-c2ccccc2)c1C(=O)OCC(=O)NC(C)c1ccc(Cl)cc1 (stereo not given)	none
Cc1ccccc1OCC(=O)NCC(=O)N/N=C/c1ccc(Br)o1	none
COc1ccc(C)cc1NS(=O)(=O)c1ccc(-c2cnc(C3CC3)o2)cc1	Shn3 3UTR inh 90, TRPM1 prom inh 68
COC(=O)c1cc2nc(-c3ccccc3)cc(C)n2n1	none
CN(CC(=O)NCCCc1ccccc1)S(=O)(=O)c1ccc(Br)cc1	none
CCN(CC)c1ccc(/C=N/NC(=O)CNC(=O)C2COc3ccccc3O2)c(O)c1 (stereo not given)	Peg3 prom inh 50, Shn3 3UTR inh 90
CN(C)CCC(=O)N1C/C(=C/c2ccccc2)C(=O)/C(=C\c2ccccc2)C1	CF NFkB block 94.8, Peg3 prom inh 109.1, HIF-2a inh 92.0, KKLEB tox -70.7, TRPM1 prom inh 100.5
O=c1[nH]c(/C=C/c2ccc(Br)cc2)nc2ccccc12	none
COCCNc1nc(NCc2ccc(NC(C)=O)cc2)c2sc(-c3ccccc3)cc2n1	KKLEB tox -54 (no result: TRPM1 prom inh)
COCCNc1nc(Oc2ccc(NC(C)=O)cc2)c2sc(-c3ccccc3)cc2n1	none (no result: TRPM1 prom inh)
NC(Cc1ccc(Cl)cc1)c1csc(Nc2nccc(C(F)(F)F)n2)n1 (stereo not given)	Peg3 prom inh 83 (no result: TRPM1 prom inh)
COc1ccccc1OCCn1cc(/C=C(\C#N)C(=O)NCc2ccco2)c2ccccc21	none
CCCCOc1ccc(CSC(=N)N)cc1Cl	Peg3 prom inh 93.1
NC(Cc1ccc(C(F)(F)F)cc1)c1csc(Nc2ccc(C(=O)NCc3ccco3)cn2)n1 (stereo not given)	Peg3 prom inh 86 (no result: TRPM1 prom inh)
Cc1ccc(/C(O)=C2\C(=O)C(=O)N(CC(C)O)C2c2ccccn2)cc1 (stereo not given)	none
Cn1c(=NC(=O)CCl)sc2ccccc21	CF NFkB block 94, KKLEB tox -86
CN(C)c1nc(N/N=C\c2ccc(Cl)c([N+](=O)[O-])c2)nc(Nc2ccc(F)cc2)n1	Peg3 prom inh 65
CCCCC(CC)CNC(=O)C(Cc1ccccc1)NS(=O)(=O)c1ccc2c(c1)CCC(=O)N2 (stereo not given)	none
Cc1nc2c(ccc3nc(NC(=O)c4ccc5c(c4)OCCO5)sc32)s1	KKLEB tox -53
Cc1ccc(C(c2nc3ccccc3[nH]2)n2c(-c3ccccc3)nc3ccccc32)cc1 (stereo not given)	none (no result: TRPM1 prom inh)
CCOC(=O)OCC(=O)C1(O)CCC2C3CCC4=CC(=O)CCC4(C)C3C(O)CC21C (stereo not given)	CF NFkB block 68
Cc1ccc(NS(=O)(=O)c2ccc(NC(=O)CN(c3cc([N+](=O)[O-])ccc3C)S(C)(=O)=O)cc2)c(C)c1	Peg3 prom inh 50
CCc1[nH]nc2c1C(c1ccsc1)C(C#N)=C(N)O2 (stereo not given)	none
COc1ccc(OC)c(S(=O)(=O)N2CCCC(C(=O)N3CCCCCC3)C2)c1 (stereo not given)	none
O=C(CN1CCCCC1)NC(=O)NC1CCCC1	none
COCCCNC(=O)CSc1nc2ccccc2c(=O)n1CCc1ccc(S(N)(=O)=O)cc1	none
OC(CNCCc1ccc(C(F)(F)F)cc1)COC(c1ccccc1)c1ccccc1 (stereo not given)	Peg3 prom inh 111
CCC(C)Sc1ccc([C@@H]2[C@@H]3C(=O)N(CC)C(=O)[C@@H]3[C@]3(C(=O)OC)CCCCN23)cc1 (stereo not given in full)	none
COc1ccc(OCC(=O)Nc2ccc3c(c2)nc(CCN2CCN(c4ccccn4)CC2)n3C)cc1	none (no result: TRPM1 prom inh)
O=C(NCCN1CCOCC1)c1ccc(/C=C2\Sc3ccccc3N(Cc3ccccc3F)C2=O)cc1	Peg3 prom inh 59.2
CCOC1=C2[C@H](c3ccc(CC)cc3)N(S(=O)(=O)c3ccc(C)cc3)C[C@H]2C(C#N)(C#N)C(C#N)(C#N)C1	Peg3 prom inh 89, HIF-2a inh 62, Shn3 3UTR inh 95 (no result: TRPM1 prom inh)
CC(=O)NC(C)c1cc(Cl)c2cccnc2c1O (stereo not given)	none
O=C(Nc1ccc(N2CCN(C(=O)c3ccccc3)CC2)cc1)c1cc2ccccc2o1	Peg3 prom inh 72, TRPM1 prom inh 69
COc1cccc(-c2nc(NC3CCCC3)c3ccccc3n2)c1O	Shn3 3UTR inh 86.3
